A selection: hits, their analogues and other compounds. The true share with any hit is near 2.9%.
HSF1 inh – HSF1 inhibition | activity change, negative = inhibition, % at 7.5 µM (by protocol) | NIH3T3-HGL HSE-luciferase, MG132-induced, luminescence 8 h; stronger effect = lower value | hit rate 0.77% among 300,000;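 active = more than half of replicate wells show activity change below -50%, luminescence cut by over half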;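 note: luciferase reports HSF-1 transcriptional activity via heat shock element; 0% = median of DMSO wells and -100% = zero luminescence signal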
S1P4 ag – human S1P4 receptor agonism; S1P4-expressing cell line, agonist reporter assay; AID 1509; O95977; activation, % at 4.98 µM; hit rate 0.35% among 220,000; in the data active = activation above about 11%;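 note: 0% = DMSO vehicle and 100% = reference agonist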
Hsp70 activator – transcriptional activators of Hsp70. hit rate 0.04% among 200,000. activation, % at 10 µM. HeLa Hsp70 promoter luciferase reporter, luminescence; scaled: vehicle 0, proteasome-inhibitor control 100%;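 active = activation above the mean across all tested compounds plus 3 SD, cutoff set per campaign, cut at about 5.5% in these data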;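 note: 100% = MG132 at 30 µM as the positive control and 0% = DMSO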
S1P4 antagonist – antagonists of human S1P4 receptor | S1P4-expressing cells, antagonist mode, reporter read-out | inhibition, % at 4.98 µM | hit rate 0.26% among 220,000; in the data active = inhibition above about 29%;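 note: 0% = wells stimulated with agonist and 100% = vehicle wells without agonist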
S1P3 antagonist – S1P3 (human) receptor antagonism; Q99500; CHO S1P3 NFAT-BLA reporter, FRET fluorescence, antagonist mode; inhibition, % at 4.98 µM; hit rate 0.27% among 170,000; AID 485;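 active = inhibition above the plate cutoff, the mean inhibition of test wells on that plate plus 3 SD, cut at about 28% in these data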;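 note: cells challenged with S1P at its EC80 of 0.8 µM; blue over green emission ratio from cleaved BLA substrate after 4 h stimulation; 0% = S1P-stimulated wells and 100% = unstimulated DMSO-only wells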
Target sequence (Q99500 whole entry, looked up): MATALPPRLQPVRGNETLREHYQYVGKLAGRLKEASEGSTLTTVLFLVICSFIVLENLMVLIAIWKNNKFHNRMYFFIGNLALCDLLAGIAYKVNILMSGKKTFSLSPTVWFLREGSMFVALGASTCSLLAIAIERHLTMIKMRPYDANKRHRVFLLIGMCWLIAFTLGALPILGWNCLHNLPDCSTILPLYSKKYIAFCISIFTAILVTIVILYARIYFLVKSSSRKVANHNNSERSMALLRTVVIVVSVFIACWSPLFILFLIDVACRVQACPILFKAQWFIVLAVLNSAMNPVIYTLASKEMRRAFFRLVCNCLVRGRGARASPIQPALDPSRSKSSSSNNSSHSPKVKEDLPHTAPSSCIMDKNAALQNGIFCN
HSF-1 act – increases HSF-1 driven luciferase reporter signal; AID 504408; NIH3T3-HGL HSF-1 luciferase reporter, MG132, 8 h; 100% = twice DMSO control signal; activation, % at 9 µM; hit rate 1.7% among 300,000;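 active = mean replicate activation of at least 50% with a set share of replicates each reaching 50%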;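 note: 0% = median of the neutral control wells and 100% = twice that signal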
The depositor's hits bear a star; nt = no result given.

SMILES	HSF1 inh	S1P4 ag	Hsp70 activator	S1P4 antagonist	S1P3 antagonist	HSF-1 act
Cc1oc(-c2ccccc2F)nc1CN1CCC(C(=O)NC2CCCCCCC2)CC1	34	0	0	0	-3	57*
CCN1CCN(c2ccc(S(=O)(=O)N3CCCCC3)cc2NC(=O)c2ccc([N+](=O)[O-])o2)CC1	15	nt	nt	nt	nt	9
O=C(Nc1ccc(OC(F)F)c(Cl)c1)c1cccc(OC(F)F)c1	3	-1	0	-6	nt	10
O=C(NC(=S)Nc1ccccc1O)c1ccc(Cl)cc1Cl	57	3	0	8	-10	76*
Oc1cccc(-c2nc3ccc4ccccc4c3c3c2CCC3)c1	37	-3	1	10	nt	59*
COc1cccc(C(=O)N/N=C/C(Br)=C/c2ccccc2)c1	46	-1	0	-1	-3	56*
Cn1c(Cc2ccccc2)nnc1SCc1ccc(C(=O)O)cc1	-7	0	0	10	-6	-2
S=C(N/N=C/c1ccccc1Cl)Nc1cccc(Cl)c1Cl	12	1	nt	2	-8	22
CNC(=S)N(CCc1c(C)[nH]c2ccc(C)cc12)Cc1cc(OC)c(OC)c(OC)c1	-66*	1	0	5	-1	-73
Cc1cccc(N(CC(=O)NCc2ccccc2)C(=O)Cn2nnc(-c3ccc(C)o3)n2)c1	7	-2	-1	-11	-10	-3
O=C(/C=C/c1cccs1)Nc1ccncc1	7	1	0	-13	-4	16
Clc1ccc2nc(-c3ccc(Br)s3)cn2c1	25	-1	0	-13	nt	36
O=C(/C=C/c1ccc(Cl)c([N+](=O)[O-])c1)Nc1cccnc1	13	1	0	-5	nt	26
Cc1ccc2nc(-c3sc4nc(C)cc(C)c4c3N)[nH]c2c1	-61*	2	0	-4	nt	-66
O=C(NCc1nnc(SCc2ccccc2)n1-c1ccc(F)cc1)C12CC3CC(CC(C3)C1)C2	5	-1	0	-5	2	16
COc1ccc(C2C(C(=O)c3cccs3)=C(O)C(=O)N2CCN2CCOCC2)c(OC)c1 (stereo unspecified)	-4	nt	nt	nt	nt	-10
Cc1cc(C)c(S(=O)(=O)ON2C(=O)c3ccccc3C2=O)cc1C	42	0	0	-27	nt	62*
COc1ccc(CNS(=O)(=O)c2ccc3c(c2)CCN3C(=O)C2CCC2)cc1	8	nt	nt	nt	nt	-14
Cc1oc(-c2cc(F)ccc2F)nc1CN1CCCN(C(=O)c2ccco2)CC1	-5	-1	0	16	-13	4
Fc1ccccc1CSc1nnc(-c2ccccc2)o1	21	4	0	-3	-38	37
Cc1ccc(-c2cc(NC(=O)CCl)n(-c3ccccc3)n2)cc1	50	1	0	6	nt	65*
O=C(O)C(=O)/C(=C\c1cccc(Cl)c1)c1ccc2ccccc2n1	17	0	0	-9	-20	60*
COc1ccc(CNC(=O)C2=CC(c3ccc(C)cc3)=NS(=O)(=O)N2C)cc1	-2	nt	nt	nt	nt	13
COc1ccc(-c2cc3nc4ccccc4n3c(N)c2C#N)cc1	5	0	nt	8	-5	29
COc1cccc2cc(-c3nnc(-c4ccccc4)o3)c(=O)oc12	-57*	1	0	-18	-23	-54
SMILES	HSF1 inh	S1P4 ag	Hsp70 activator	S1P4 antagonist	S1P3 antagonist	HSF-1 act
Cc1ccc(SCCCCN2CCOCC2)cc1	113	nt	nt	nt	nt	141*
Cc1cc(OCC(=O)Nc2sc3c(c2C#N)CC(C)(C)NC3(C)C)c(C(C)C)cc1Cl	-55*	nt	nt	nt	nt	-65
COC(=O)c1ccccc1S(=O)(=O)N1CCC(C(=O)N(C)CCOc2ccccc2)CC1	3	nt	nt	nt	nt	15
CC(=O)N1CCOc2ccc(S(=O)(=O)N3CCC(C(=O)Nc4ccc(F)cc4)CC3)cc21	-2	nt	nt	nt	nt	0
Cc1cc(/C=N/n2cnnc2)c(C)n1-c1ccc(OCc2ccccc2F)cc1	-6	3	0	-17	68*	1
COc1cnn(-c2cc(Oc3ccc(C)cc3)ncn2)c(=O)c1Cl	45	3	0	-7	nt	95*
O=C(CSc1nc2ccccc2n1S(=O)(=O)c1ccccc1)N1CCCCC1	-56*	1	0	-3	nt	-58
O=C(CCc1nnc2ccc(N3CCC4(CC3)OCCO4)nn12)Nc1ccc(F)cc1	2	nt	nt	nt	nt	2
COc1ccccc1CNc1ccc([N+](=O)[O-])cc1C	27	1	0	-11	-19	55*
CCC(CC)C(=O)c1c[nH]c(C(=O)NCc2ccc(F)cc2)c1	-1	nt	nt	nt	nt	29
Cc1ccc(N=C2C(=S)N(c3ccc(C)cc3)C(=N)N2/N=C/c2ccc(Cl)cc2)cc1	67	3	0	-22	nt	108*
COc1ccccc1OCCNC(=O)C1CC(=O)N(c2cccc(SC)c2)C1 (stereo unspecified)	-7	nt	nt	nt	nt	-11
Cc1cc(N2CCCCC2)n2ncc(-c3ccccc3)c2n1	-5	2	0	-9	22	-13
CCn1c(=O)c(C(=O)NCc2ccc(F)cc2)c(O)c2ccccc21	-8	nt	nt	nt	nt	6
COC(=O)c1ccc(COc2ccccc2/C=C(\C#N)C(=O)Nc2c(C)cc(C)cc2C)cc1	68	-1	0	-1	-14	93*
Cc1nn(-c2ccccc2)c(C)c1/C=N/NC(=O)CSc1nnc(SCc2ccccc2Cl)s1	41	0	0	-16	-3	68*
Nn1c(SCc2ccccn2)nncc1=O	0	1	0	-1	-13	3
C(=N\Nc1nc2ccccc2[nH]1)/c1cccc2cccnc12	-15	0	nt	7	14	-8
O=C(Nc1ccccc1N1CCN(C(=O)c2ccc(Cl)cc2)CC1)c1cccc([N+](=O)[O-])c1	33	nt	nt	nt	nt	71*
O=C(O)CN1C(=O)/C(=C\c2cccc(OCc3ccccc3F)c2)SC1=S	20	nt	nt	nt	nt	58*
COc1ccc(C(=O)NNC(=O)Cc2ccc(Cl)cc2)cc1	0	7	0	-3	-6	7
Cc1cc(OCC(=O)N(Cc2ccco2)C2CCS(=O)(=O)C2)cc(C)c1Cl (stereo unspecified)	11	3	nt	1	-6	57*
O=C(N/N=C/C(Br)=C\c1ccccc1)c1n[nH]c2c1CCC2	210	-1	2	24	nt	211*
Cc1ccc(OCc2cc(C(=O)N3CCCC(O)C3)no2)cn1 (stereo unspecified)	0	nt	nt	nt	nt	11
Cc1ccc(C)c(Oc2cc(NC(=O)CCCn3nc(C)c([N+](=O)[O-])c3C)cc([N+](=O)[O-])c2)c1	34	4	0	5	17	72*
Nc1c(Cl)cnn(-c2ccccc2)c1=O	-1	nt	nt	nt	nt	2

From PubChem
